Assay [1] concerns the target T1, Aspartate--tRNA(Asp/Asn) ligase (Mycobacterium tuberculosis (strain ATCC 25618 / H37Rv)) (UniProt P9WFW3). Note: in the data most compounds retested in dose-response had high values.
T1 sequence (whole entry): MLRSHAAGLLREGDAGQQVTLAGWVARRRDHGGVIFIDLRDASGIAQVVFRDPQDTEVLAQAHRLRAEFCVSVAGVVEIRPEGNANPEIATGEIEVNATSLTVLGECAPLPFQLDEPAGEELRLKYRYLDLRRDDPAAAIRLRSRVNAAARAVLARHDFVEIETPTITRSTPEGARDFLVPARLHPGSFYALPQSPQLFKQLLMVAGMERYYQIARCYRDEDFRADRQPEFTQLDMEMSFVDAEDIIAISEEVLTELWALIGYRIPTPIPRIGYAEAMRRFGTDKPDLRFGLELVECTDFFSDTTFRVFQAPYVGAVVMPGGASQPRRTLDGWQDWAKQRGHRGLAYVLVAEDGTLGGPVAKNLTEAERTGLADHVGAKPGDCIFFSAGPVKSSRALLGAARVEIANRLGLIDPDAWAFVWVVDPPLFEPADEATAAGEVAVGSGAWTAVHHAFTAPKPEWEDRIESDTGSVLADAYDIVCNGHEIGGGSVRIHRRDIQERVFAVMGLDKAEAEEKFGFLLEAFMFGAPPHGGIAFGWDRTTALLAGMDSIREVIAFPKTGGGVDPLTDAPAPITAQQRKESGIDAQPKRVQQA
The experiment in a line: Assay for Asp RNA synthetase-1 from Mycobacterium tuberculosis. Further details: scale not given: direction of the effect not stated beside the values. The assay is classed as functional. The settings on record: 30 µM.

The target of assay [2] is Shiga toxin 2 (Escherichia coli O157:H7) (UniProt P09385+P09386). The experiment in a line: E. coli 0.157:H7 Shiga Toxin SOP - stx2 screening assay. The assay is classed as functional. The arrangement: scale not given: direction of the effect not stated beside the values. The settings on record: 30 µM.

For `CS(=O)(=O)Cc1cccc(C(=O)NCC2Cc3ccccc3O2)c1` (configuration not stated), the Percent Effect was 8.39% in assay [1] and -0.655% in assay [2].
On the same counts, the results for `Cc1noc(C(C)C)c1C(=O)NCc1cc(F)cc(F)c1` are -4.07% and 14.2%.
The matching figures for `Cc1ccc(N2CC[C@H]3C[C@@H](C(=O)N4CCOCC4)O[C@H]3C2)nn1`: 0.749% and 12.8%.
For the molecule `O=C(Cc1cccs1)N1C[C@@H]2COC[C@]2(COc2cccnc2)C1`, the Percent Effect in assay [1] is -6.32%; in assay [2], -1.18%.
On the same counts, the results for `CCOCCCNC(=O)c1ccccc1S(C)(=O)=O` are -2.28% and 0.226%.
On the same counts, the results for `O=C1CCc2cc(C(=O)NCc3ccc(-n4cncn4)nc3)ccc2N1` are -5.04% and 3.55%.
On the same counts, the results for `CCc1cnc(CN(C(C)=O)C2CCN(CCS(C)(=O)=O)C2)o1` (configuration not stated) are -3.9% and -0.798%.
Regarding `Cc1cccc(C)c1NC(=O)CCNC(=O)c1ccoc1`, the Percent Effect in assay [1] is -1.5%; in assay [2] it was 15.3%.
On the same counts, the results for `CC(C)(O)C1CCN(C(=O)Nc2nc(-c3ccccc3)ns2)CC1` are 1.51% and -6.7%.
The matching figures for `Cc1noc(Cl)c1CCC(=O)N1CCCCC1Cn1cccn1` (configuration not stated): 1.35% and -6.37%.
On the same counts, the results for `Cc1nc(CN2CCC3(CC2)NC(=O)CC3c2ccccc2)cs1` (configuration not stated) are -5.35% and 7.78%.
For `COc1ccc(NC(=O)N2CCCC2c2ccco2)cc1OC` (configuration not stated), the Percent Effect in assay [1] is 1.24%; in assay [2], -11.9%.
On the same counts, the results for `Cc1[nH]c2ccccc2c1-c1ccnc(NCCN2CCOCC2)n1` are 7.28% and -44.9%.
The matching figures for `Cn1cc(C2CCCN2Cc2csc(C(C)(C)C)n2)cn1` (configuration not stated): -4.83% and -11.7%.
On the same counts, the results for `Cc1cnn(CC(C)NCc2csc(-c3ccsc3)n2)c1` (configuration not stated) are -7.44% and -28%.
Turning to `CC1CCN(C(=O)c2cccc3ncccc23)CC1`, the Percent Effect was -1.51% in assay [1] and 5.74% in assay [2].
As for `c1cc(CNCC2CNc3ccnn3C2)cc(N2CCCCC2)n1` (configuration not stated), the Percent Effect in assay [1] is -2.55%; in assay [2] it was -110%.
On the same counts, the results for `CC(C)c1nc(CN2CCCN(Cc3nnc(C4CC4)o3)CC2)no1` are -3.22% and -24.4%.
The matching figures for `COCCCN1CC2(CCCCN2C(=O)c2ccsc2)CC1=O` (configuration not stated): -3.53% and -5.69%.
On the same counts, the results for `CN(C)Cc1ccnc(C2CCCN2Cc2cc[nH]n2)n1` (configuration not stated) are -4.42% and 9.83%.
For `COCCN1CCC2(CC1)CN(C(=O)N(C)C)c1ccc(C)cc12`, the Percent Effect was 0.0764% in assay [1] and -2.72% in assay [2].
On to `Cc1cc(C)c(CNC(=O)N2CCCC2c2ccccc2)c(=O)[nH]1` (configuration not stated), for which the figures for the Percent Effect in assay [1] and in assay [2] were -3.97% and -21.1%, respectively.
On the same counts, the results for `Cc1ccc(C(=O)N2CCCC(NC(=O)C(C)C)C2)c(O)c1` (configuration not stated) are 7% and 7.56%.
The matching figures for `Cc1ccc(CN2CCCC23CCN(S(=O)(=O)c2ccccc2)C3)o1` (configuration not stated): 4.14% and 3.29%.
Consider `CCN(CC)C(=O)Cn1ccc2cc(NC(=O)C3CCCO3)ccc21` (configuration not stated), for which the Percent Effect in assay [1] was -4.41%; in assay [2], -1.75%.
On the same counts, the results for `CC(c1ccc(Cl)cc1)N1CCN(CCNS(C)(=O)=O)CC1` (configuration not stated) are 1.42% and -11.7%.
On the same counts, the results for `NC(=O)COc1cccc(C(=O)Nc2cnc3n2CCCC3)c1` are -0.557% and -2.86%.
The matching figures for `O=S(=O)(CCNCc1ccc2c(c1)CCO2)N1CCOCC1`: 0.97% and -25.2%.
In the case of `Cn1cnnc1C1CCN(C(=O)CCCOc2ccccc2F)CC1`, the Percent Effect was 0.819% in assay [1] and -1.48% in assay [2].
On the same counts, the results for `Cc1nn(C)c(C)c1CC(=O)N1CCCC(n2cccn2)C1` (configuration not stated) are -4.75% and 20.6%.
The matching figures for `COc1ccc(CN2C[C@@H](OCc3csc(C)n3)[C@H]3COC[C@H]32)cc1`: -1.16% and -12.3%.
The matching figures for `Cc1cnn(CCC(=O)N2CCCN(c3cccnn3)CC2)c1`: -0.568% and -11.6%.
Take `CCN1CCN(S(=O)(=O)c2cc(Cl)c(Cl)cc2C)CC1`: the Percent Effect was -2.76% in assay [1] and -10.7% in assay [2].
Regarding `c1cnc(-c2nc(CN3CCC(c4ccn[nH]4)CC3)cs2)nc1`, the Percent Effect was -0.495% in assay [1] and -11.4% in assay [2].
The matching figures for `Cn1cc(CN2C[C@@H]3COC[C@@H](C(=O)N4CCCCO4)[C@@H]3C2)cn1`: -1.16% and -15.2%.
Turning to `CN(C(=O)c1cccc2[nH]ncc12)C1CCN(c2ccccn2)CC1`, the values for the Percent Effect in assay [1] and in assay [2] were 4.76% and 24.8%, respectively.
For `COc1ccc(CNC2CCCN(Cc3noc(C)n3)C2)cc1F` (configuration not stated), the Percent Effect was determined as 1.37% in assay [1] and 6.55% in assay [2].
On the same counts, the results for `Cc1cccc(CNCc2c(C(C)C)nn(C)c2N2CCOCC2)n1` are 7.04% and 12.3%.
On the same counts, the results for `O=C(CSc1nncs1)N1CCN(Cc2ccc(Cl)s2)CC1` are -5.38% and -5.37%.
In the case of `O=C(CN(Cc1cccnc1)CC1CCCO1)Nc1ccc(F)cc1` (configuration not stated), the Percent Effect in assay [1] was 5.92%; in assay [2], -3.06%.
The matching figures for `COc1cccc(CN(C)C(=O)CSc2ccc3c(c2)OCCO3)c1`: 0.12% and 7.23%.
As for `Cc1cnn(C2CCCN(C(=O)c3cc(C)sc3C)C2)c1` (configuration not stated), the Percent Effect in assay [1] is -4.82%; in assay [2], -24.8%.
On the same counts, the results for `Cc1occc1C(=O)N1CCC2(CC1)NC(=O)CC2c1cnn(C)c1` (configuration not stated) are -0.199% and -2.15%.
On the same counts, the results for `Cn1ccnc1CC1CCCN(C(=O)Nc2cccn(C)c2=O)C1` (configuration not stated) are 2.75% and -3.01%.
In the case of `Cc1ccc(N2CCCC(NCc3ccsc3)C2)nn1` (configuration not stated), the Percent Effect turned out to be 4.57% in assay [1] and 10.6% in assay [2].
Consider `Cc1cnn(CC2CN(CC(=O)N3CCc4ccccc43)CCO2)c1` (configuration not stated), for which the results for the Percent Effect in assay [1] and in assay [2] were -4.75% and -15.5%, respectively.

Source of the values: ChEMBL document CHEMBL3988442, “University of Dundee, Small-Polar-MMV Screening Library” (2021).
